Reference: ChEMBL document CHEMBL1157539, “Thousands of chemical starting points for antimalarial lead identification” (Nature, 2010)
Over roughly 13,000 compounds, “IFI” has its median near 4; the highest 2% begin near 17. Many of the other results were omitted from the sample, so the highest values are more common in it than they were.

Test: GSK_TCMDC: Inhibition Frequency Index (IFI). The number of non-kinase HTS assays where a compound showed > 50 % inhibition, expressed as a percentage of the number of such assays in which the compound was tested
Type: functional

First: NS(=O)(=O)c1ccc(Nc2nccc(-c3c(-c4cccc(NC(=O)c5c(F)cccc5F)c4)nn4ccccc34)n2)cc1
Second: CC(C)[C@H](NC(=O)c1c(F)cccc1F)C(=O)Nc1ccc(Cc2nc3ccccc3s2)cc1
The IFI of the first is higher: 7.96% for the first, 1.96% for the second.

Going from `Cc1cc(-c2ccc3c(c2)CCN(CCCOc2ccc4c(c2)CCN4C(=O)/C=C/c2ccccc2Cl)CC3)no1` to `Cc1ccc(CN2CCCN(Cc3cccc(NC(=O)c4cc5ccccc5s4)c3)CC2)cc1`, the IFI falls from 10.8% to 10.2%.

Compared with `CN(C)CCN(C)Cc1ccc(-c2ccc3c(Nc4ccc(F)cc4Cl)ccnc3c2)o1`, `COc1ccc2c(NN=Cc3ccccc3F)ccnc2c1` is lower in IFI: 9.86% for the first, 3.52% for the second.

Going from `Nc1ccc2[nH]cc(C3CCN(CCC4CCN(C(=O)/C=C/c5ccc(Cl)c(Cl)c5)CC4)CC3)c2n1` to `O=C(/C=C/c1ccc(Cl)c(Cl)c1)NC1CCC(CN2CCC(c3nc4cccnc4[nH]3)CC2)CC1` (stereo not drawn), the IFI falls from 8.76% to 4.96%.

Compared with `CCCNCc1ccc(-c2ccc(CN(CCOC)C(=O)c3cnc(C)cn3)cc2)nc1`, `CN(C)CCN(Cc1ccc(-c2ccc(CNCCc3ccccc3)cc2)nc1)C(=O)CCC1CCCC1` is higher in IFI: 0% for the first, 8.33% for the second.

First: O=C(Nc1ccc(C(F)(F)F)cc1)N[C@H]1CCN(CCCCCNC(=O)C2CC2c2ccc(Cl)c(Cl)c2)C1 (stereo partly drawn)
Second: O=C(Nc1ccc(C(F)(F)F)cc1)c1ccc(S(=O)(=O)NC2CCN(CC3CCCCC3)CC2)cc1
The IFI of the first is higher: 16.8% for the first, 2.41% for the second.

Compared with `CC(C)Cc1cn(-c2nc(-c3nc4ccccc4[nH]3)cs2)c2ccncc12`, `CC(C)Cc1cn(-c2nc(-c3nc4ccccc4[nH]3)cs2)c2cc(Cl)ccc12` is lower in IFI: 4.94% for the first, 1.18% for the second.

Compared with `CC(C)Cc1cn(-c2nc(C(=N)N)cs2)c2cc(Cl)ccc12`, `CC(C)CCN1CCC(Oc2ccc(NC(=O)c3cccs3)cc2Cl)CC1` is lower in IFI: 23.9% for the first, 8.06% for the second.

Compared with `CCCN(Cc1ccc(C)cc1)Cc1cc(=O)c2cc(Cl)ccc2[nH]1`, `Cc1ccc2c(=NN=Cc3cccc(Cl)c3)cc(C)[nH]c2c1` is higher in IFI: 9.09% for the first, 10.1% for the second.

Compared with `Fc1ccc2[nH]c(-c3cccc(-c4cccc(CN5CCN(c6ccncc6)CC5)c4)c3)nc2c1`, `Fc1ccc2[nH]c(-c3ccc(-c4cccc(CN5CCN(c6ccncc6)CC5)c4)cc3)nc2c1` is higher in IFI: 13.6% for the first, 18.1% for the second.

First: Fc1ccc2[nH]c(-c3cccc(-c4ccc(CN5CCN(c6ccncc6)CC5)cc4)c3)nc2c1
Second: FC(F)(F)c1ccc2[nH]c(-c3cccc(-c4cccc(CN5CCN(c6ccncc6)CC5)c4)c3)nc2c1
The IFI of the first is lower: 5.63% for the first, 11.5% for the second.

First: Cc1cc(N)c2cc(NC(=O)c3cc4ccccc4s3)ccc2n1
Second: Cc1cc(N[C@@H](Cc2ccccc2)C(=O)NCc2cccc(F)c2)nc(Nc2ccccc2)n1
The IFI of the first is higher: 6.12% for the first, 4.76% for the second.

First: c1ccc(COc2ccc(C3CCCCC3)cc2)nc1
Second: CC(CNC(=N)c1cccc(C(=N)NCC(C)Oc2cccc(C3CCCCC3)c2)n1)Oc1cccc(C2CCCCC2)c1 (stereo not drawn)
The IFI of the first is lower: 2.9% for the first, 17.7% for the second.

Compared with `N=C(NCC1CC1c1ccccc1)c1cccc(C(=N)NCC2CC2c2ccccc2)n1` (stereo not drawn), `Cc1cc(N[C@@H](Cc2ccccc2)C(=O)NCc2cccc(F)c2)nc(NCCc2ccccc2)n1` is higher in IFI: 5.65% for the first, 9.3% for the second.

Going from `Cc1cccc(NC(=O)Nc2cccc(-c3ccc(-c4nc5cc(C(F)(F)F)ccc5[nH]4)cc3)c2)c1` to `N#Cc1cccc(NC(=O)Nc2ccc(-c3cccc(-c4nc5cc(F)ccc5[nH]4)c3)cc2)c1`, the IFI falls from 6.45% to 4.04%.

Going from `O=C(Nc1cc(C(F)(F)F)cc(C(F)(F)F)c1)c1cc(C(F)(F)F)cc(C(F)(F)F)c1` to `O=C(Nc1ccc(Br)cc1)c1cc(Br)ccc1NS(=O)(=O)c1cc(C(F)(F)F)cc(C(F)(F)F)c1`, the IFI rises from 3.65% to 19.9%.

Compared with `Cc1ccc(C)c(S(=O)(=O)Nc2ccc(Br)cc2C(=O)Nc2cccc(C(F)(F)F)c2)c1`, `O=C(Nc1ccc(Br)cc1)c1cc(Br)ccc1NS(=O)(=O)c1ccc(C(F)(F)F)cc1` is higher in IFI: 21.1% for the first, 25% for the second.

Going from `NCCNc1ccc([N+](=O)[O-])cc1C(=O)Nc1cccc(C(F)(F)F)c1` to `Cc1cc(Cl)c(Cl)cc1NC(=O)Nc1cccc(C(F)(F)F)c1`, the IFI rises from 1.45% to 6.52%.

Compared with `COc1cc(NC(=O)Nc2ccc(Br)cc2C(=O)Nc2ccc(Br)cc2)cc(OC)c1OC`, `COc1cccc(-c2ccc(NC(=O)C3CCCN(Cc4cccc(OC)c4O)C3)cc2)c1` (stereo not drawn) is higher in IFI: 1.55% for the first, 4.35% for the second.

Going from `O=C(Nc1ccc(C(F)(F)F)cc1)c1cc(Br)cnc1NCCCn1ccnc1` to `O=C(Nc1ccc(-c2cccc(-c3nc4cc(C(F)(F)F)ccc4[nH]3)c2)cc1)Nc1ccc(F)c(F)c1F`, the IFI rises from 1.67% to 5.83%.

First: CN(N=Cc1ccccc1)C(=N)NCCCC#Cc1cccc(CN2CCCC2)c1
Second: c1cc(CN2CCC(CCN3CCCCC3)CC2)cc(-c2cccc(-c3nc4ccccc4[nH]3)c2)c1
The IFI of the first is lower: 4.23% for the first, 5.56% for the second.

First: CC(Sc1nnc(-c2cccs2)[nH]1)C(=O)c1c[nH]c2ccccc12 (stereo not drawn)
Second: Cc1cc(N[C@@H](CC(C)C)C(=O)NCc2cccc(F)c2)nc(NCCc2ccccc2)n1
The IFI of the first is lower: 1.92% for the first, 17.1% for the second.

Compared with `Oc1ccc2nc(NCCCc3ccccc3)nc(NCCc3ccccc3)c2c1`, `Cc1cc(N[C@@H](Cc2ccccc2)C(=O)NCCOc2ccccc2)nc(NCCc2ccccc2)n1` is higher in IFI: 14.1% for the first, 16.3% for the second.

Compared with `CCN(CC)/C(=N/C(=N)NCc1ccc(Cl)cc1)NCCCCCCN/C(=N\C(=N)NCc1ccc(Cl)cc1)N(CC)CC`, `CC1(C)CCC(C)(C)c2c1ccc(C1CCN(CCCCNC(=O)c3ccc(-c4ccc(Cl)cc4)cc3)CC1)c2O` is lower in IFI: 15.1% for the first, 13.7% for the second.

Going from `CCC(=O)NC(c1ccco1)c1cc(Cl)c2cccnc2c1O` (stereo not drawn) to `O=C(Cc1ccccc1)NC(c1ccco1)c1cc(Cl)c2cccnc2c1O` (stereo not drawn), the IFI rises from 4.35% to 8%.

Compared with `Oc1c(C(Nc2ccccn2)c2ccco2)cc(Cl)c2cccnc12` (stereo not drawn), `Cc1ccc(CNC(=O)[C@H](Cc2ccccc2)Nc2cc(C)nc(NCc3ccccc3C)n2)cc1` is lower in IFI: 22.6% for the first, 4.88% for the second.

Going from `N=C1C=C(N)C(=O)c2ccccc21` to `CCC(CC)CN1C(=O)C(c2ccccc2)(c2ccccc2)N=C1N`, the IFI falls from 20.8% to 3.7%.

Compared with `COc1ccc(CCCN2C(=O)C(c3ccccc3)(c3ccccc3)N=C2N)cc1`, `COc1ccc(CCCCN2C(=O)C(c3ccccc3)(c3ccccc3)N=C2N)cc1` is lower in IFI: 8.65% for the first, 7.69% for the second.

Going from `CCCCC(CC)CN1C(=O)C(c2ccccc2)(c2ccccc2)N=C1N` (stereo not drawn) to `CCCCC(CCCC)CN1C(=O)C(c2ccccc2)(c2ccccc2)N=C1N`, the IFI rises from 16.3% to 20.9%.

Going from `COc1ccccc1CCCN1C(=O)C(c2ccccc2)(c2ccccc2)N=C1N` to `Cc1cc(N[C@@H](Cc2ccccc2)C(=O)NCCc2ccccc2)nc(NCCOc2ccccc2)n1`, the IFI falls from 22.3% to 7.5%.

First: Cc1cccc2nc(-c3ccc(-c4ccc(CNCc5ccccc5)cc4)s3)[nH]c12
Second: Cc1cccc2nc(-c3cccc(-c4cccc(CNCc5ccc(S(C)(=O)=O)cc5)c4)c3)[nH]c12
The IFI of the first is higher: 9.62% for the first, 8.65% for the second.

Compared with `Oc1c(CN2CCCC(C(F)(F)F)C2)cc(Cl)c2ccccc12` (stereo not drawn), `CC(C)Cn1cc(C2CCN(CCN3CCC(CNC(=O)c4ccc(-c5ccc(C(F)(F)F)cc5)cc4)CC3)CC2)c2ccccc21` is higher in IFI: 6.38% for the first, 9.17% for the second.

First: CN1CCC(C(=O)Nc2cccc(-c3cccc(-c4nc5cc(F)ccc5[nH]4)c3)c2)CC1
Second: COc1ccc(-c2cccc(NC(=O)c3cccc(C#N)c3)c2)cc1CN1CCC(O)CC1
The IFI of the first is higher: 4.24% for the first, 0% for the second.

Going from `Cc1cc(N[C@@H](CC(C)C)C(=O)NCc2cccc(F)c2)nc(NCC2CCCCC2)n1` to `Cc1ccc(CNC(=O)[C@H](CC(C)C)Nc2cc(C)nc(NCC3CCCCC3)n2)cc1`, the IFI rises from 18.6% to 19.1%.

First: Cc1cc(N[C@@H](Cc2ccccc2)C(=O)NCc2cccs2)nc(NCC2CCCCC2)n1
Second: Cc1cc(N[C@@H](Cc2ccccc2)C(=O)NCc2cccc(F)c2)nc(NCC2CCCCC2)n1
The IFI of the first is lower: 16.3% for the first, 27.9% for the second.

First: Cc1cccc(CNc2nc(C)cc(N[C@@H](CC(C)C)C(=O)NCc3cccc(F)c3)n2)c1
Second: Cc1cccc(CNc2nc(C)cc(N[C@@H](Cc3ccccc3)C(=O)NCc3cccc(F)c3)n2)c1
The IFI of the first is lower: 9.52% for the first, 19.1% for the second.

First: Cc1cc(N[C@@H](Cc2ccccc2)C(=O)NCCOc2ccccc2)nc(NCCOc2ccccc2)n1
Second: Cc1cc(N[C@@H](Cc2ccccc2)C(=O)NCc2cccc(F)c2)nc(NCCOc2ccccc2)n1
The IFI of the first is higher: 24.4% for the first, 6.98% for the second.

Compared with `Cc1ccc(CNC(=O)[C@H](Cc2ccccc2)Nc2cc(C)nc(NCC3CCCCC3)n2)cc1`, `Cc1ccc(CNC(=O)[C@H](CCCN)Nc2cc(C)nc(NCC3CCCCC3)n2)cc1` is lower in IFI: 24.3% for the first, 4.88% for the second.

Compared with `Cc1cc(N[C@@H](CC(C)C)C(=O)NCCc2ccccc2)nc(NCC2CCCCC2)n1`, `Cc1cc(N[C@@H](Cc2ccccc2)C(=O)NCCCOC(C)C)nc(NCCc2ccc(F)cc2)n1` is lower in IFI: 16.3% for the first, 2.44% for the second.

Compared with `COc1ccc2c(N/N=C/c3ccccc3[N+](=O)[O-])ccnc2c1`, `Cc1cc(N[C@@H](Cc2ccccc2)C(=O)NCc2cccc(F)c2)nc(NCCCOC(C)C)n1` is higher in IFI: 3.62% for the first, 18.2% for the second.

First: COc1ccc(CON2C(=N)N=C(N)NC2(C)C)cc1OC
Second: CC1(C)N=C(N)N=C(Nc2ccc(Cl)cc2)N1
The IFI of the first is higher: 1.47% for the first, 0.76% for the second.

Compared with `COc1ccc(C#Cc2ccc(-c3c(C)[nH]c(C)c(Cl)c3=O)cc2)cc1`, `Cc1nc(C)c(-c2ccc(S(=O)(=O)c3ccc(Cl)cc3)cc2)c(O)c1Cl` is lower in IFI: 0.88% for the first, 0.78% for the second.

Compared with `CCN(CC)CCN(Cc1ccc(-c2ccc(C(F)(F)F)cc2)cc1)C(=O)Cn1c(CCc2c(F)ccc(F)c2F)nc(=O)c2ccccc21`, `CCN(CC)CCN(Cc1ccc(-c2ccc(C(F)(F)F)cc2)cc1)C(=O)Cn1c(/C=C/c2ccco2)nc(=O)c2ccccc21` is lower in IFI: 9.09% for the first, 5.52% for the second.

Going from `Cc1cc(N[C@@H](Cc2ccccc2)C(=O)NCc2cccc(F)c2)nc(NCc2ccccc2C)n1` to `Cc1cc(N[C@@H](Cc2ccccc2)C(=O)NCc2cccc(F)c2)nc(NCCc2ccc(F)cc2)n1`, the IFI rises from 4.88% to 9.09%.
